Bioassay records deposited in PubChem BioAssay by Broad Institute.
Sampled rows, rich in hits. Any-hit rate of the full collection: about 2.7%.
PAX8 reporter: inhibitors of PAX8 transcriptional activity in RMG-I cells | RMG-I TPO-luciferase reporter, SteadyGlo, 24 h | inhibition, % at 12.6 µM | actives 1.2% (n = 360,000) | AID 652154;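 active = mean replicate inhibition at least 60% with every replicate also reaching 60%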;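 note: luciferase light reporting Pax8 driven TPO promoter activity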
CFTR F508del cor: correctors of CFTR F508del function in bronchial epithelial cells; CFBE cells, YFP halide quenching; stimulated with forskolin plus potentiator P3; % fluorescence drop versus neutral controls; activity (quench increase), % at 7.58 µM; actives 0.36% (n = 350,000); AID 720511;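 active = mean added fluorescence quench of at least 8% versus neutral control, with both replicates also reaching 8%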;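 note: cells transiently co-express mutant CFTR-F508del with the halide-sensitive YFP; corrector assay measuring rescue of mutant channel to the surface after 24 h compound exposure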
HIV Env fusion: HIV envelope-mediated fusion inhibition; AID 651610; HeLa-JRFL Env/CEM21 cell fusion, luciferase; actives 1.1% (n = 360,000); inhibition, % at 12.3 µM;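 active = mean replicate inhibition score of at least 50 and every replicate individually at or above 50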
PGC1a acetyl inh: modulators of PGC1a acetylation. U2OS PGC1a acetylation, AlphaScreen anti-acetyl-lysine; with virally co-expressed GCN5 acetyltransferase. inhibition, % at 15.6 µM. actives 0.17% (n = 350,000). AID 651687;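 active = every replicate shows inhibition of at least 40%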
GSIS activator: primary screen for activators of insulin secretion dependent on glucose, INS-1E cells, GLuc reporter luminescence; INS-1E GLuc reporter insulin secretion, 2-3 h; activation, % at 16.6 µM; actives 0.61% (n = 370,000); AID 743287;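 active = lowest replicate activation of at least 40%, so every replicate reaches that level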
EWS-Fli inh: inhibitors of EWS/Fli oncoprotein transcriptional activity; A673 NR0B1-luciferase reporter, viability-normalised; inhibition, % at 12.6 µM; actives 0.67% (n = 350,000); AID 651661;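 active = mean inhibition of at least 50% after viability correction, with every replicate also passing that limit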;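 note: firefly luciferase signal divided by Alamar Blue viability fluorescence both relative to DMSO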
Of the large screens only hits and unclear results are named; the others gave an inactive call; ! = not confirmed by another sample; [ ] = remark or other dose.

C[C@@H]1CCCCO[C@@H](CN(C)S(=O)(=O)c2cn(C)cn2)[C@H](C)CN([C@@H](C)CO)C(=O)c2cc(N(C)C)ccc2O1	none
COc1ccccc1CNC(=O)C1CCCN1S(=O)(=O)c1cccc2cccnc12 (stereo not given)	HIV Env fusion 57
O=C(N=C1SC2CS(=O)(=O)CC2N1c1ccc(F)c(Cl)c1)C1CC1 (stereo not given)	GSIS activator 42
CCCOc1ccc2ccccc2c1/C=N/n1cnnc1	HIV Env fusion 90.9 (no result: PAX8 reporter, CFTR F508del cor, EWS-Fli inh)
CCc1ccc(C(=O)CN(C#N)c2nc(C)cc(C)n2)cc1	PGC1a acetyl inh 49 (no result: CFTR F508del cor, EWS-Fli inh)
COC(=O)CC1(C(=O)OC)Oc2ccc(Br)cc2C(=O)N1c1ccc(Br)cc1Cl (stereo not given)	none (no result: PGC1a acetyl inh)
C[C@@H]1CN([C@H](C)CO)S(=O)(=O)c2ccc(C3=CCCCC3)cc2O[C@H]1CN(C)Cc1ccccc1	PGC1a acetyl inh 42.9 (no result: PAX8 reporter)
COc1ccc(-c2cccc(C(=O)Nc3ccc(C)cc3)c2)cc1	GSIS activator 99 (no result: CFTR F508del cor, EWS-Fli inh)
C[C@H](CO)N1C[C@H](C)[C@H](CN(C)C(=O)Nc2ccc(F)cc2)OCc2ccccc2-c2c(n(C)c3ccccc23)C1=O	HIV Env fusion 90![16.7 µM]
Cc1noc(C)c1S(=O)(=O)N(C)C[C@H]1Oc2ccc(NC(=O)NC3CCCCC3)cc2CC(=O)N([C@H](C)CO)C[C@@H]1C	none
COc1cc(C(=O)c2cc3c(cc2C)OCO3)cc(OC)c1OC	PAX8 reporter 84, EWS-Fli inh 58
COc1cccc(C#Cc2cnc3c(c2)C(=O)N([C@H](C)CO)C[C@@H](C)[C@H](CN(C)C)O3)c1	none
CO[C@@H]1CN(C)C(=O)c2cc(NC(=O)C3CCC3)ccc2OC[C@@H](C)N(C(=O)NC(C)C)C[C@@H]1C	none (no result: HIV Env fusion)
COCC(=O)Nc1ccc2c(c1)[C@@H]1C[C@@H](CC(=O)NCC3CC3)O[C@H](CO)[C@@H]1O2	none (no result: PAX8 reporter, HIV Env fusion)
Nc1nc2c(ncn2[C@H]2C[C@H](O)[C@@H](CO)O2)c(=O)[nH]1	none (no result: PGC1a acetyl inh)
COc1ccc2c3c([nH]c2c1)[C@H](CO)N(C(=O)Nc1ccc(F)cc1)CC31CCN(Cc2cc(F)ccc2F)CC1	none (no result: PAX8 reporter, HIV Env fusion)
O=C(COc1ccc(Br)cc1CO)Nc1ccc(S(=O)(=O)N2CCCC2)cc1	none (no result: PGC1a acetyl inh)
Cc1ccc(S(=O)(=O)N(C)C[C@@H]2Oc3ccc(NS(=O)(=O)c4ccc(Cl)cc4)cc3C(=O)N([C@@H](C)CO)C[C@H]2C)cc1	HIV Env fusion 63.7[16.7 µM] (no result: PAX8 reporter)
O=c1oc(-c2ccccc2F)nc2scc(-c3ccccc3)c12	HIV Env fusion 64 (no result: GSIS activator)
CCCc1cc(=O)oc2cc(C)cc(OCC(=O)Nc3ccccn3)c12	none
C[C@@H]1CN([C@@H](C)CO)C(=O)c2cc(NS(=O)(=O)c3cccs3)ccc2O[C@@H](C)CCCCO[C@H]1CN(C)C(=O)Cc1ccccc1	none
CCCC(=O)Nc1ccc2c(c1)OC[C@H](C)N(C(=O)CC1CC1)C[C@H](C)[C@H](OC)CN(C)C2=O	none
O=C(N=C1SC2CS(=O)(=O)CC2N1c1ccc(F)cc1F)C1CC1 (stereo not given)	none (no result: EWS-Fli inh)
CCOC(=O)N(C)C[C@@H]1OCc2cn(nn2)CCCC(=O)N([C@H](C)CO)C[C@H]1C	HIV Env fusion 57
O=C(N/N=C(\c1ccccc1)c1ccccn1)c1cccc([N+](=O)[O-])c1	none (no result: PAX8 reporter, CFTR F508del cor, HIV Env fusion, GSIS activator, EWS-Fli inh)
Cc1cccc(NC(=O)CN2C(=O)N/C(=C/c3ccc(C)o3)C2=O)c1	none (no result: CFTR F508del cor, EWS-Fli inh)
COc1ccc(C(=O)C/C(=C\C(=O)c2ccc(C)cc2)c2ccccc2)cc1	HIV Env fusion 102.6 (no result: PAX8 reporter, CFTR F508del cor, GSIS activator, EWS-Fli inh)
CN(C)/C=N/C1=C(C#N)C(c2cccs2)c2ccc3ccccc3c2O1 (stereo not given)	CFTR F508del cor inconclusive, EWS-Fli inh 54 (no result: PGC1a acetyl inh)
CC(=NNC(=S)Nc1ccccc1)c1ccccn1	none (no result: PGC1a acetyl inh)
O=C(C[C@H]1C[C@H]2c3cc(NC(=O)c4ccc5c(c4)OCO5)ccc3O[C@H]2[C@@H](CO)O1)NCc1ccc(Oc2ccccc2)cc1	none
CC1CN(c2nc3ccccc3nc2C(C#N)C(=O)OC2CCCCC2)CC(C)O1 (stereo not given)	HIV Env fusion 59 (no result: PAX8 reporter, CFTR F508del cor, PGC1a acetyl inh, GSIS activator, EWS-Fli inh)
CC1CCN(S(=O)(=O)c2ccc(NC(=O)Cc3ccc(S(=O)(=O)N4CCOCC4)s3)cc2)CC1	HIV Env fusion 61
COc1ccc(C(=O)NC(=O)Nc2cc(C)ccn2)cc1	EWS-Fli inh 73 (no result: PAX8 reporter, HIV Env fusion)
